Compound activity: PubChem BioAssay, National Center for Advancing Translational Sciences (NCATS)
FMDV antiviral – foot and mouth disease virus antiviral activity; AID 1159524; Potency, µM (doses to about 57.9 µM), inactives show at the top dose activity change, negative = inhibition, most hits filed as inhibitors; hit rate 1.2% among 410,000; FMDV antiviral cell-based qHTS; calls by dose curve; tested in HEK293T cells; further: read-out not given here; potency means the concentration at half of the fitted maximal effect; nearly all actives have a fitted effect of over 45% in size
HCMV inh – blocks human cytomegalovirus replication | HFF cells, HCMV-luciferase reporter, 72 h; hits give low values | activity change, negative = inhibition, % at 57.5 µM | hit rate 4.5% among 410,000 | AID 1259415; in the data active means activity change below about -60%; inconclusive means no clear call, values can overlap the other calls; inactive means above about -39%
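Inhibition of viral replication was scored as loss of reporter luminescence in HFFs infected with HCMV-luciferase (MOI 1 PFU/cell) for 72 h; compounds tested at 2 doses, normalized to buffer and Salinomycin controls.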
Giardia FBPA inh – blocks Giardia fructose-bisphosphate aldolase activity; A8B2U2; purified Giardia FBPA; Potency, µM (doses to about 59.6 µM), without a hit: at the highest dose activity, negative = inhibition, hits mostly inhibitors; hit rate 0.71% among 290,000; AID 2451; further: potency means the concentration at half of the fitted maximal effect; nearly all actives have a fitted effect of over 55% in size
Target sequence (A8B2U2 whole entry, looked up): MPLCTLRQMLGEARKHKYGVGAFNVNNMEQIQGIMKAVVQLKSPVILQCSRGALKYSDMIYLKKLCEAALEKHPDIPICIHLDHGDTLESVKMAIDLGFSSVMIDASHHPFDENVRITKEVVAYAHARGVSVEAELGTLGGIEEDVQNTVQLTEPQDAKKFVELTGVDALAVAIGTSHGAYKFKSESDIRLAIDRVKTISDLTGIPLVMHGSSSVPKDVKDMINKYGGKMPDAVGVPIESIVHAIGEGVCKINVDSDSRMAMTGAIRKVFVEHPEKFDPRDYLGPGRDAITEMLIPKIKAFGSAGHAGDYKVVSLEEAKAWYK
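40 nM FBPA preincubated 10 min at RT with compound (up to 57.5 uM final), then substrate plus GAPDH/TPI/NAD/arsenate coupling and diaphorase/resazurin added. Fluorescence read after 20 min at RT, 525/598 nm.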
RE007 growth inh – less growth of the S. pombe RE007 Vpr strain; S. pombe RE007 Vpr strain, BacTiter-Glo ATP luminescence, 24 h; Potency, µM (series often up to 92.2 µM), for the others: top-dose activity change, negative = less growth, usual class: inhibitors; hit rate 0.21% among 360,000; active means well fitted falling curve with a large enough effect; inconclusive means small, poorly fitted or top-dose-only effect; inactive means no such curve, though single readings can be large or run the other way; further: potency means the concentration at half of the fitted maximal effect; nearly all actives have a fitted effect of over 50% in size
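Fission yeast RE007 carrying one integrated HIV-1 vpr copy, seeded at OD 0.01 in PMG+AL medium with 23 nL pinned compound. Grown 24 h at 30 degrees; viability read by BacTiter-Glo luminescence after 5 min.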
Sm TGR inh – S. mansoni TGR enzyme inhibition; purified TGR, DTNB reduction, TNB absorbance 405 nm; Potency, µM (series often up to 114 µM), inactives show top-dose activity change, negative = inhibition, hits mostly inhibitors; hit rate 3% among 360,000; AID 485364; Q962Y6; further: potency means the concentration at half of the fitted maximal effect; nearly all actives have a fitted effect of over 60% in size
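Kinetic colorimetric format: TGR-catalysed, NADPH-driven DTNB reduction monitored via TNB absorbance. Enzyme dispensed at 20 nM; compound exposure 15 min at room temperature before reaction start.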
Tb PYK inh – T. brucei pyruvate kinase inhibition; TbPYK enzyme, Kinase-Glo Plus ATP luminescence, 45 min; hit rate 0.12% among 410,000; Potency, µM (highest dose often 76.8 µM), inactives show at the highest dose activity, negative = inhibition, hits mostly inhibitors; AID 624173; further: potency means the concentration at half of the fitted maximal effect; nearly all actives have a fitted effect of over 50% in size
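In this concentration-response screen, enzyme-free wells defined baseline while DMSO plates tracked drift. Each reaction combined TbPYK, substrate, compound and 130 uM ADP for 45 min at room temperature. Kinase-Glo Plus luminescence gave the signal.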
Starred values were filed as active, the others as inactive; [ ] = remark or other dose. Hits are enriched below; roughly 7.7% of the tested compounds scored in any of these assays. Unless noted, the call rests on the fitted dose curve; in most records, active means well fitted curve in the direction sought with a large enough effect; inconclusive means small, poorly fitted or top-dose-only effect, or another doubt; inactive means no such curve, though single readings can be large; an effect the other way counts as inactive or inconclusive. On the % scale 0 is the no-effect control and ±100 the full control effect.

Cc1ccc(OCCn2cccc2/C=C2/C(=O)NC(=O)N(Cc3ccco3)C2=O)cc1 was read as FMDV antiviral 16%, HCMV inh inconclusive, Giardia FBPA inh 2%, RE007 growth inh -6%, Sm TGR inh 14µM* and Tb PYK inh -13%.
`COc1ccc(CC(=O)N/N=C/C=C/c2cccc([N+](=O)[O-])c2)cc1OC` gave FMDV antiviral -9%, HCMV inh -15, Giardia FBPA inh 0%, RE007 growth inh -18%, Sm TGR inh -11% and Tb PYK inh -1%.
CCc1ccc(C(=O)c2cn(CC(=O)Nc3cccc(OC)c3)c3cc4c(cc3c2=O)OCO4)cc1 was read as FMDV antiviral -12%, HCMV inh 2, Sm TGR inh 7% and Tb PYK inh -1%.
Screening CC(C)NCc1cc(Br)ccc1OCc1ccccc1 returned FMDV antiviral -26%, HCMV inh -8, Giardia FBPA inh -4%, RE007 growth inh -10%, Sm TGR inh 7% and Tb PYK inh 5%.
Screening O=C(CCCN1C(=O)/C(=C/c2ccccc2)SC1=S)Nc1cccc(O)c1 returned FMDV antiviral 14%, HCMV inh -97*, Giardia FBPA inh -7%, RE007 growth inh -6%, Sm TGR inh -16% and Tb PYK inh -4%.
`Cc1nc(-c2ccc(Cl)cc2)sc1CCNC(=O)c1ccc(C(F)(F)F)cc1` gave FMDV antiviral inconclusive, HCMV inh 25, Sm TGR inh 6% and Tb PYK inh -1%.
`CN1CCCCC1C(=O)N1CCC(Oc2cccc(CN3CCN(c4ccccn4)CC3)c2)CC1` (stereo not given) gave FMDV antiviral -7%.
`Cc1ccc(C(C#N)c2ccc3c(C(F)(F)F)cc(C(F)(F)F)nc3n2)cc1` (stereo not given) gave FMDV antiviral inconclusive, HCMV inh -99*, Giardia FBPA inh -9%, RE007 growth inh -14%, Sm TGR inh 3% and Tb PYK inh 5%.
Cc1nc2ccccc2c2oc(C(=O)NCCN3CCN(C)CC3)cc12 was read as FMDV antiviral 0%, HCMV inh -70*, Giardia FBPA inh 2%, RE007 growth inh -9%, Sm TGR inh 0% and Tb PYK inh -7%.
For COc1ccc(NS(=O)(=O)c2ccc3c(c2)CCCN3C(=O)C2CCC2)cc1OC the results were FMDV antiviral inconclusive, HCMV inh -27, Sm TGR inh -3% and Tb PYK inh 3%.
Screening Cc1ccc(Cl)cc1-n1ncc2c(N3CCN(Cc4ccccc4)CC3)ncnc21 returned FMDV antiviral 3.2µM*, HCMV inh -35, Sm TGR inh -1% and Tb PYK inh 1%.
`Cc1n[nH]c2c([N+](=O)[O-])c(=O)[nH]c(=O)n12` gave FMDV antiviral 2%, HCMV inh -71*, RE007 growth inh 0% and Tb PYK inh -3%.
For COc1cc(/C=C/C(=O)c2ccc(O)cc2)ccc1OCC#N the results were FMDV antiviral 28µM*, HCMV inh -98*, Giardia FBPA inh 7%, RE007 growth inh -4%, Sm TGR inh -18% and Tb PYK inh -3%.
`O=C1COc2ccc(C(=O)COC(=O)CCCOc3ccccc3)cc2N1` gave FMDV antiviral inconclusive, HCMV inh 4, RE007 growth inh -7% and Tb PYK inh -6%.
CS(=O)(=O)c1ccc(CNC(=O)C2(C(F)(F)F)CC(CCCO)CCCO2)cc1 (stereo not given) was read as FMDV antiviral 0%, HCMV inh -67*, Giardia FBPA inh 6%, RE007 growth inh 8% and Tb PYK inh 0%.
Screening CCOC(=O)CNC(=O)N1[C@H](c2cccs2)[C@@H](C)C(=O)[C@@H](C)[C@@H]1c1cccs1 returned FMDV antiviral -9%, HCMV inh -8, Sm TGR inh -15% and Tb PYK inh 0%.
`Cc1csc(SCC(=O)Nc2cccc3nsnc23)n1` gave FMDV antiviral -9%, HCMV inh -75*, Giardia FBPA inh 1%, RE007 growth inh -16%, Sm TGR inh inconclusive and Tb PYK inh -1%.
O=C(Nc1nccs1)C1CC=CCC1 (stereo not given) was read as FMDV antiviral 12%, HCMV inh -69*, Giardia FBPA inh -11%, RE007 growth inh -20%, Sm TGR inh -15% and Tb PYK inh 4%.
`O=S(=O)(Cc1ccccc1)Cc1cnc(Cl)s1` gave FMDV antiviral 4%, HCMV inh 6, Giardia FBPA inh 0%, RE007 growth inh 19%, Sm TGR inh 40µM* and Tb PYK inh 4%.
Screening CCC1CN(CCNC(=O)c2ccc3c(c2)OCO3)Cc2cc(OC)ccc2O1 (stereo not given) returned FMDV antiviral 47%.
Screening CCN(CC(O)Cn1c2ccccc2c2ccccc21)S(=O)(=O)c1ccc(C)cc1 (stereo not given) returned FMDV antiviral -8%, HCMV inh 12, Giardia FBPA inh -8%, RE007 growth inh -4%, Sm TGR inh -11% and Tb PYK inh -4%.
Screening COC(=O)/C(C)=C\CC12OC(C)(C)C3CC(C=C4C(=O)c5c(OC)c6c(c(CC=C(C)C)c5OC431)OC(C)(CCC=C(C)C)C=C6)C2=O (stereo not given) returned FMDV antiviral 32µM* and Giardia FBPA inh -17%.
CC(=O)c1ccc(N2CCN(C(=S)Nc3ccc(Oc4ccccc4)cc3)CC2)cc1 was read as FMDV antiviral 0%, HCMV inh -63*, Giardia FBPA inh 4%, RE007 growth inh -4%, Sm TGR inh -3% and Tb PYK inh 0%.
CSc1cccc(NC(C)C(=O)NCc2ccccc2)c1 (stereo not given) was read as FMDV antiviral -3%, HCMV inh -65*, Giardia FBPA inh inconclusive, RE007 growth inh -17%, Sm TGR inh 3% and Tb PYK inh -4%.
Cc1ccc(Cn2ncc3c(N4CCN(c5ccccc5C)CC4)ncnc32)cc1 was read as FMDV antiviral 18µM*, HCMV inh -14, Giardia FBPA inh 0%, RE007 growth inh 5%, Sm TGR inh 9% and Tb PYK inh -7%.
`CCOCCOC(=O)c1[nH]c2c(c1C)C(=O)CC(c1ccc(N(C)C)cc1)C2` (stereo not given) gave FMDV antiviral inconclusive, HCMV inh -25, Giardia FBPA inh -17%, RE007 growth inh 13%, Sm TGR inh -11% and Tb PYK inh 0%.
Screening Cc1ccc(NC(=O)CSc2nc(-c3ccco3)nc3cc(=O)[nH]n23)cc1C returned FMDV antiviral -27%, HCMV inh -8, Sm TGR inh 22µM* and Tb PYK inh -4%.
